Source: PubChem
Only some compounds are listed: those with a hit (about 4.2% of all), similar ones and a draw of the others.
CD11b adhes enh = enhancers of human CD11b/CD18 binding to fibrinogen; activation, % at 10 µM; 93,000 tested, 0.07% active; K562 CD11b/CD18 adhesion to fibrinogen, ATPlite luminescence; P05107+P11215;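 active = 10 µM primary screen giving 50% or more activity, confirmed by 40% or more on retest at that dose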
PTK2B oligo ant = antagonists of human Pyk2 oligomerization; Q293 cells, Pyk2 FERM NanoBiT luminescence; stronger effect = lower value; z-score (the deposit names both 25 µM and 10 µM); 99,000 tested, 0.83% active; AID 1347419;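 active = Z-score of -3 or lower, scaled per plate to the spread of control and sample wells; inactive = z-score above -3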;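 note: negative z-score means lost luminescence so less FERM oligomerization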
Cav32 inh = blocks human Cav3.2 T-type calcium channel; Cav3.2-expressing cells, Fluo-4 calcium fluorescence FDSS; stronger effect = lower value; 100,000 tested, 4% active; B-score at 10 µM;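 active = single-dose well whose peak fluorescence ratio is a statistical outlier from its plate by either plate-standardised score or position-corrected B-score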
Mac1 fbg inh = blocks human CD11b/CD18 adhesion to fibrinogen | P05107+P11215 | K562 CD11b/CD18 adhesion to fibrinogen, ATPlite luminescence; Mn2+ added to activate the integrin | inhibition, % at 10 µM | 93,000 tested, 0.54% active;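 active = primary inhibition of 50% or more at 10 µM, then 40% or more on retest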
E coli RNAP = inhibitors of Escherichia coli RNA polymerase; 62,000 tested, 0.2% active; E. coli RNA polymerase, fluorescence transcription assay; P0A8V2; inhibition, %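 (tested at 10 µM)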; in the data active = inhibition above about 20%;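 note: 0% = enzyme without compound and 100% = no enzyme blank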
The depositor's hits bear a star; / = no result given.

SMILES | CD11b adhes enh | PTK2B oligo ant | Cav32 inh | Mac1 fbg inh | E coli RNAP
CCCCCNc1nc(-c2ccccc2)cs1 | -3 | / | -0.67 | 10 | /
CSc1ccc(C2C(C#N)=C(N)Oc3cc4c(cc32)OCO4)cc1 (configuration not stated) | -4 | -0.46 | 1.3 | -2 | 6
Oc1ccc(Nc2nc(NCC3CCCO3)c3ccccc3n2)cc1 (configuration not stated) | -2 | -0.79 | -0.65 | 0 | 2
O=Cc1ccccc1OS(=O)(=O)c1ccccc1 | -1 | / | / | 8 | /
CC(=O)N1CCN(c2ccc(NC(=O)c3ccc4c(c3)OCCO4)cc2)CC1 | 3 | -0.06 | -1.8 | -18 | 5
COC1(OC)N=C(N)C2(C#N)C(c3cccc(Oc4ccccc4)c3)C12C#N (configuration not stated) | 1 | -0.12 | -5* | -10 | 5
CC1CCC(C(C)C)C(OC(=O)CSc2nnc(N)s2)C1 (configuration not stated) | / | -0.6 | -4.8* | / | /
COC(=O)c1ccc(C(=O)OC)c(NC(=O)CSCc2ccccc2Br)c1 | 11 | 0.13 | 0.31 | -10 | /
COc1cc(NS(=O)(=O)c2ccc(OC)c(C)c2C)c(OC)cc1Cl | 1 | -1.8 | -7.4* | 56 | 8
CCOC(=O)N1C2=NC(C(=O)OC)=C(C(=O)OC)[C@@H]3N(Cc4ccccc4)c4ccccc4[C@]23C[C@H]1C(=O)OC | / | / | -0.13 | / | /
CCC(Oc1ccccc1)C(=O)Nc1nnc(C(F)(F)F)s1 (configuration not stated) | -6 | -1.7 | -1.3 | 74* | 9
CCO[C@H]1OC(C(N)=O)=C[C@@H](C2CC2)[C@@H]1CCCO | / | / | 0.58 | / | /
CCOc1ccc(N(C(=O)/C=C/C(=O)Nc2cc(C)on2)C(C(=O)NC2CCCC2)c2ccccc2C)cc1 (configuration not stated) | / | -1.2 | -5.4* | / | /
Cc1ccc(CSCCNC(=O)c2ccc(N(C)S(=O)(=O)c3ccccc3)cc2)cc1 | 10 | 2.4 | -5.6* | 35 | /
O=C(NCc1cccnc1)c1cccn2c(=O)c3sccc3nc12 | / | -0.42 | 0.55 | / | /
CCOC(=O)c1c(NC(=O)CN2C(=O)NC3(CCC(CC)CC3)C2=O)sc(C)c1-c1ccc(C)cc1 (configuration not stated) | 17 | / | / | 5 | /
COc1ccc2cc(C3(C)NC(=O)N(CC(=O)NCCC4=CCCCC4)C3=O)ccc2c1 (configuration not stated) | 0 | -1.1 | -7.4* | -4 | /
CCC1=C(OC(=O)N(CC)CC)N2C(=O)OC(=NCC(=O)OC)[C@]2(Cc2ccccc2)[C@H]2C1=CC[C@H]1C(=O)NC(=O)[C@H]12 | / | / | -0.37 | / | /
CCc1cc2c(NCC3CCCO3)ncnc2s1 (configuration not stated) | -2 | 1.1 | 0.4 | -5 | 1
Cc1nc2c(Br)cc(Br)cc2cc1O | -6 | -1.1 | -5.1* | 90* | /
N#CC(C(=O)NC1CC1)c1nc2ccccc2nc1N1CCN(C/C=C/c2ccccc2)CC1 (configuration not stated) | / | -0.77 | -11* | / | 11
COc1cccc(C(=O)Nc2ccc(Cl)c(C(F)(F)F)c2)c1 | -1 | -1.6 | -5.1* | 4 | /
CCOc1ccccc1C(=O)N1CCOCC1 | -2 | 0.77 | -0.012 | 0 | /
CCOc1nc(NC2CCCCC2)nc(NC(C)(C)C)n1 | / | -1.2 | -5.3* | / | /
COc1cc2[nH]c3c(N4CCN(c5ccc(Cl)cc5)CC4)ncnc3c2cc1OC | 2 | -3.2* | 1.3 | -5 | -4
SMILES | CD11b adhes enh | PTK2B oligo ant | Cav32 inh | Mac1 fbg inh | E coli RNAP
COc1ccc(OC)c(S(=O)(=O)N2CCN(c3c(C)cccc3C)CC2)c1 | -2 | / | -7.3* | 2 | 11
COc1ccc(N(CC(=O)Nc2ccc(S(=O)(=O)N3CCOCC3)cc2)S(=O)(=O)c2ccccc2)cc1 | 14 | -1.6 | -1.1 | 22 | /
CCN=c1scc(-c2ccc3c(c2)NC(=O)CO3)n1N=C1CCCC1 | -8 | 2.8 | -1.4 | 98* | 6
Cc1cc(OCC(=O)NCC(C)C)cc(C)c1Br | -3 | 0.71 | -2.6 | 12 | /
CCCCCC/C(=N/O)c1ccccn1 | -8 | -1.1 | -2.9 | 4 | 8
O=C(CCCCCN1C(=O)c2ccccc2C1=O)Oc1ccc2c3c(c(=O)oc2c1)CCC3 | -5 | / | / | 15 | /
N#CC(c1ccc(F)cc1)c1ccc(C(=O)c2ccc(F)cc2)cc1 (configuration not stated) | -5 | -1.1 | -1.8 | 87* | /
Cc1ccc(SCC(=O)NC(=O)NCc2ccco2)cc1C | / | / | -6.6* | / | /
CC(=O)C1=C(O)C(=O)N(Cc2cccnc2)C1c1ccc(Cl)cc1 (configuration not stated) | / | -0.12 | 0.18 | / | /
Cc1ccc(CNC(=O)c2ccc(Cn3nc(C)c(Cl)c3C)o2)cc1 | 0 | -0.29 | -4.7* | -16 | 2
Cc1ccccc1C(=O)NNc1ccc([N+](=O)[O-])cc1 | -4 | 0.2 | -0.77 | 1 | /
COc1cc(C2CC(=O)c3c([nH]c(C(=O)OCCOC(C)C)c3C)C2)cc(OC)c1OC (configuration not stated) | -4 | / | -4.7* | 46 | 7
COc1ccc(Nc2nc(N)nc(CN3CCC(Cc4ccccc4)CC3)n2)cc1 | 3 | / | -2.9 | -4 | -1
COc1cccc(CN(C(=O)Cc2c[nH]c3ccccc23)C(C(=O)NC2CCCCC2)c2ccc(C)o2)c1 (configuration not stated) | 2 | / | / | 16 | /
N#CC(c1ccc(Cl)cc1)c1ncc(C(F)(F)F)cc1Cl (configuration not stated) | / | -1.1 | -4.6* | / | /
CCC(C(=O)NC1CCCC1)N(C(=O)Cn1nnc(-c2ccc(OC)c(OC)c2)n1)C1CCCCC1 (configuration not stated) | -4 | 0.63 | -0.18 | 3 | 1
N=c1c2c(-c3ccccc3)c(-c3ccccc3)n(Cc3ccco3)c2ncn1CCO | / | -1.4 | -7.4* | / | /
CCOC(=O)c1[nH]c2c(c1C)C(=O)CC(c1ccc(OC)c(OC)c1)C2 (configuration not stated) | -5 | 1.8 | 0.061 | -30 | -1
Cn1nc(C(F)(F)F)cc1C(=O)NC1CCCCCC1 | / | 0.41 | -1.1 | / | /
Cc1cc(C)cc(NC(=O)c2ccc(CSc3nnc(C)s3)cc2)c1 | / | 0.62 | -11* | / | /
COc1ccc(C2/C=C\CNCC(=O)N2Cc2ccc(F)cc2)cc1 (configuration not stated) | / | / | -0.56 | / | /
Cc1nc2ccccc2c(=O)n1NC(=O)Cc1ccc(Br)cc1 | / | 0.75 | 0.15 | / | /
O=C(NCCN1CCOCC1)c1cc(Cl)ccc1[N+](=O)[O-] | -4 | / | / | -5 | /
O=C(c1ccc2c(c1)N(Cc1ccccc1)CCS2)N1CCCCC1 | 1 | / | -8.3* | 0 | /
Cc1ccc(C2(c3ccc(C)cc3)CC2C(=O)Nc2ccc([N+](=O)[O-])cc2O)cc1 (configuration not stated) | -10 | -3.4* | -1.9 | 99 | /
c1ccc(OCCSc2nnnn2-c2ccccc2)cc1 | -4 | -2.4 | -6* | 21 | 7
